Test results from PubChem BioAssay (EPA / NIEHS).
Inconclusive results are not listed. Activity calls are given as the source filed them. The calls were made as follows, unless noted: active = hit-call score of the fitted dose curve at least 0.9, where 1 is the maximum; inactive = score below 0.9.

Experiments:
[1] = TOX21_p53_BLA_p4_viability: Viability Assessment in the Tox21 HCT-116 p53 Agonism Beta-lactamase Assay, Phase 4 (AID 2283597; active = hit-call score of the fitted dose curve at least 0.9, where 1 is the maximum;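 also: hits lower the luminescence signal meaning cytotoxicity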)
How it was run: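 Cells plated, 5 h pre-incubation; DMSO compounds pinned (217-fold dilution); 16 h, 37C/5% CO2; CCF4-AM 2 h RT; CellTiter-Glo 30 min RT; luminescence read.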

[2] = target: Cellular tumor antigen p53 (Homo sapiens) (UniProt P04637); experiment: TOX21_p53_BLA_p3_ratio: Tox21 HCT-116 p53 Agonism Beta-lactamase Assay, Ratio, Phase 3 (AID 2283596; active = hit-call score of the fitted dose curve at least 0.9, where 1 is the maximum)
Sequence of Cellular tumor antigen p53 (Homo sapiens) (P04637 whole entry, looked up): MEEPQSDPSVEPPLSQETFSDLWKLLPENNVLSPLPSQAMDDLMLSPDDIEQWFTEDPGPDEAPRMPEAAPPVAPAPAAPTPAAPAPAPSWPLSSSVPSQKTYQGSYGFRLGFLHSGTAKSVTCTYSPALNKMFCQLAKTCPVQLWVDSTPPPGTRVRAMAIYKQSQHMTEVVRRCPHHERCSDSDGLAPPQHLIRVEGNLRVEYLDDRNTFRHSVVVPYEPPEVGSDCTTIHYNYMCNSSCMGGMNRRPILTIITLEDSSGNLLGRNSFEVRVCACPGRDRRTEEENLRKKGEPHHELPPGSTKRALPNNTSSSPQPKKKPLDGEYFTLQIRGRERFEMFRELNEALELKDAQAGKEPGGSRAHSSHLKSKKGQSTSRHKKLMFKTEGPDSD
How it was run: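 HCT116 p53-bla cells (4000/well) given compound in DMSO (217-fold dilution) after 5 h, incubated 16 h at 37C. CCF4-AM substrate 2 h at room temperature; 460/530 nm emission ratio, gain fitted against DMSO.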

[3] = target: Thyroid hormone receptor alpha (Rattus norvegicus) + Thyroid hormone receptor beta (Rattus norvegicus) (UniProt P18113+P63059); experiment: TOX21_TR_LUC_GH3_Antagonist_Followup: Tox21 GH3 Thyroid Hormone Receptor Antagonism Luciferase Follow-Up Assay (AID 2283942; active = hit-call score of the fitted dose curve at least 0.9, where 1 is the maximum)
How it was run: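 Rat pituitary GH3 cells with a TRα/TRβ-driven luciferase reporter, 5 h attachment, then 15 concentrations (92 uM to 5nM final) plus 1.0 nM T3 agonist, 24 h at 37C/5% CO2. ONE-Glo luminescence; signal change fitted against DMSO baseline.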

[4] = test system: Thyroperoxidase (TPO), gene 54314; experiment: CCTE_Simmons_AUR_rTPO: CCTE's Amplex UltraRed Assay for Thyroperoxidase (TPO) Inhibition, Simmons Lab (AID 2283662; active = hit-call score of the fitted dose curve at least 0.9, where 1 is the maximum)
How it was run: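 Endpoint is decreased Amplex UltraRed fluorescence after a 30-min, 37C reaction of rat thyroid microsomes with 300 uM H2O2. Eight test concentrations (5 nM–87.5 uM final) in 0.5% DMSO, three biological replicates each.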

THRA (gene 7067) = THRA (gene 7067) (UniProt P10827); experiment: TOX21_TRA_COA_Agonist_Followup_ratio: Tox21 Thyroid Hormone Receptor alpha Agonism through Coactivator Recruitment Follow-Up Assay, Ratio (AID 2283948)
Sequence of THRA (gene 7067) (P10827 whole entry, looked up, the tested form may be a part): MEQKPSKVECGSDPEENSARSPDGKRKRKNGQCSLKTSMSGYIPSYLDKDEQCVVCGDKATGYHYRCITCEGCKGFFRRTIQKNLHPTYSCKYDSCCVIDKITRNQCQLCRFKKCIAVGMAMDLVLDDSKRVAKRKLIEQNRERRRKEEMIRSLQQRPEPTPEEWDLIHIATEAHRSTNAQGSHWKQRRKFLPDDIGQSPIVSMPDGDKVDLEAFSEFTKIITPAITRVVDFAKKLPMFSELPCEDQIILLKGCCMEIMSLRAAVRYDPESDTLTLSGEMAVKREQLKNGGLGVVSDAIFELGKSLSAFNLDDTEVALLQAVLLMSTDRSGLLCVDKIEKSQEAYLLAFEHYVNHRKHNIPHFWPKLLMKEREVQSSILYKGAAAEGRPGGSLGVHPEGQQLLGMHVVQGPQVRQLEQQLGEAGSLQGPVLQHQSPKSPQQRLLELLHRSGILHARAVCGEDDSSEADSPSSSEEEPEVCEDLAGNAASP
How it was run: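 Follow-up specificity assay in which TRα ligand-binding domain, expressed as a GST fusion, recruits a fluorescein-labelled SRC-2 peptide. Energy transfer from a terbium anti-GST antibody gives the acceptor/donor ratio, fitted upward relative to DMSO.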

THRB (gene 7068) [5] = target: THRB (gene 7068) (UniProt P10828); experiment: TOX21_TRB_BLA_Agonist_Followup_ratio: Tox21 Thyroid Hormone Receptor beta Agonism Beta-lactamase (BLA) Follow-Up Assay, Ratio (AID 2283954; active = hit-call score of the fitted dose curve at least 0.9, where 1 is the maximum)
Sequence of THRB (gene 7068) (P10828 whole entry, looked up, the tested form may be a part): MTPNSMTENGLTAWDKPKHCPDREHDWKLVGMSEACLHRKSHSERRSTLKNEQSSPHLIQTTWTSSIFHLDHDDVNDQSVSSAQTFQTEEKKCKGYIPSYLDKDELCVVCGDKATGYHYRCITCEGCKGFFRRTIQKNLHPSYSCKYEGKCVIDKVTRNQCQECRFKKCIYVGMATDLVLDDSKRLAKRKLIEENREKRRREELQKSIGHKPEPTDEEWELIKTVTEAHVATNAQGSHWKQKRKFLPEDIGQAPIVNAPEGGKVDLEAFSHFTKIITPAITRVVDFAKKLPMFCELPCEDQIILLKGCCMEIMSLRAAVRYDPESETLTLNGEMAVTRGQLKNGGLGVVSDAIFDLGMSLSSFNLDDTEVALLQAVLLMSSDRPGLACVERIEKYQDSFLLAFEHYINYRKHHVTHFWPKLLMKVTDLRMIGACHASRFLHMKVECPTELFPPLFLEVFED
How it was run: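 Human TRβ LBD–GAL4 DBD fusion in GeneBLAzer UAS-bla HEK293T cells; 11 concentrations in triplicate, 18 h at 37°C/5% CO2, T3 as agonist control. CCF4-AM substrate 2 h at room temperature; 460:530 nm ratio fitted for gain of signal versus DMSO.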

THRB (gene 7068) [6] = target: THRB (gene 7068) (UniProt P10828); experiment: TOX21_TRB_COA_Agonist_Followup_ratio: Tox21 Thyroid Hormone Receptor beta Agonism through Coactivator Recruitment Follow-Up Assay, Ratio (AID 2283963)
How it was run: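 Agonism is measured as coactivator recruitment in a purified-protein TR-FRET format, using GST-TRβ LBD at 5.0 nM, fluorescein-SRC-2 peptide at 200 nM and Tb-labeled anti-GST antibody at 2 nM. Values are 520:495 nm ratios relative to DMSO (0%) and T3 (100%).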

[7] = target: Retinoic acid receptor RXR-alpha (Homo sapiens) (UniProt P19793); experiment: TOX21_TR_RXR_BLA_Agonist_Followup_ratio: Tox21 Thyroid Hormone Receptor beta Retinoid X Receptor alpha (RXRa) Agonism Beta-lactamase (BLA) Follow-Up Assay, Ratio (AID 2283968; active = hit-call score of the fitted dose curve at least 0.9, where 1 is the maximum)
Sequence of Retinoic acid receptor RXR-alpha (Homo sapiens) (P19793 whole entry, looked up, the tested form may be a part): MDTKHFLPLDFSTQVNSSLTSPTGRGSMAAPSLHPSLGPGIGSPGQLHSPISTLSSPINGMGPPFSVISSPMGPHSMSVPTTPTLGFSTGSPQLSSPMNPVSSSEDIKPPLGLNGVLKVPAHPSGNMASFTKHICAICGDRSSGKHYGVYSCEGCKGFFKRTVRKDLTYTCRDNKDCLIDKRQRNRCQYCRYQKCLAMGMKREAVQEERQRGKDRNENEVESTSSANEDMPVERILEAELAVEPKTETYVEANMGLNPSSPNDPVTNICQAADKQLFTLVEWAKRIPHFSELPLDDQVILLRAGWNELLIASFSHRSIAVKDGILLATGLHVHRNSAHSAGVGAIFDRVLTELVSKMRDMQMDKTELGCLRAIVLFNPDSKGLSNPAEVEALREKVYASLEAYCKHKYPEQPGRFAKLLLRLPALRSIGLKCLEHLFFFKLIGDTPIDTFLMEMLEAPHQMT
How it was run: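 This follow-up tests whether responses seen in the TR GH3 luciferase agonist screen are specific, using a GAL4-driven beta-lactamase reporter for RXRa in HEK293T cells. Compound exposure lasts 16 h; signal is the cleaved/uncleaved substrate ratio.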

[8] = CCTE_Shafer_MEA_acute_interburst_interval_mean: CCTE's Neural Acute Assay for Mean Interburst Interval, Shafer Lab (AID 2284016);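 also: percent change of mean interburst interval versus each well's own pre-dose baseline; curves fitted for decrease in interburst interval relative to DMSO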
How it was run: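 MEA recording of spontaneous network bursting in primary rat cortical cultures; mean interburst interval was compared before and after a 40-min compound exposure (0.03-40 uM) and expressed as percent change, relative to DMSO.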

[9] = CCTE_Shafer_MEA_acute_burst_percentage_mean: CCTE's Neural Acute Assay for Percentage of Spikes in a Burst, Shafer Lab (AID 2284017);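 as to AC50: curve fitted for loss of signal so potency reflects decreased burst percentage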
How it was run: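 Compounds were tested at 0.03-40 uM on primary rat cortical neuron networks grown over microelectrodes, with at least three wells per compound. Spontaneous firing was recorded for 40 min before and 40 min after dosing, and the change in burst percentage was computed per well.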

[10] = CCTE_Shafer_MEA_acute_burst_percentage_std: CCTE's Neural Acute Assay for Standard Deviation of Burst Percentage, Shafer Lab (AID 2284018);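 also: fitted in the negative direction so actives lower burst percentage SD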
How it was run: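 Primary rat cortical neurons on 16-electrode MEA wells were recorded 40 min at baseline (DIV 13 or 15), then 40 min after compound (0.03-40 uM), at 37 C. Well value is SD across electrodes of spikes-in-bursts/total spikes; endpoint is percent change, DMSO-referenced.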

[11] = CCTE_Shafer_MEA_acute_per_network_burst_spike_number_mean: CCTE's Neural Acute Assay for Average Number of Spikes in a Network Burst, Shafer Lab (AID 2284019);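 as to AC50: curve fitted for loss of signal so actives reduce spikes per network burst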
How it was run: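 Primary rat cortical neurons on 16-electrode MEA wells, DIV 13 or 15, 37 C; 40-min baseline then 40-min recording with compound (0.03-40 uM). Spikes per network burst (total spikes/number of bursts) expressed as percent change from baseline, DMSO reference.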

[12] = CCTE_Shafer_MEA_acute_per_network_burst_spike_number_std: CCTE's Neural Acute Assay for Standard Deviation of Number of Spikes in a Network Burst, Shafer Lab (AID 2284020);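 also: fitted for decrease in spike-number SD versus DMSO so actives lower it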
How it was run: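 Primary rat cortical neurons on 48-well MEAs (16 electrodes/well) recorded at DIV 13 or 15: 40-min baseline, then 40 min with compound (0.03-40 uM), 37 C. Value is percent change in SD of spikes per network burst, relative to DMSO.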

[13] = CCTE_Shafer_MEA_acute_per_network_burst_electrodes_number_mean: CCTE's Neural Acute Assay for Mean Number of Electrodes in a Network Burst, Shafer Lab (AID 2284021);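 also: curves fitted for decreases only so hits reduce electrodes per burst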
How it was run: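 Primary rat cortical networks, mwMEA, 37 C. 20 min stabilization, 40 min baseline, compound 0.03-40 uM, 40 min re-record. Wells need >=10 active electrodes; percent change per well, negative fitting direction.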

[14] = CCTE_Shafer_MEA_acute_network_burst_percentage: CCTE's Neural Acute Assay for Percentage of Network Bursts, Shafer Lab (AID 2284022);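 also: curves fitted for loss so actives lower network burst percentage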
How it was run: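 Readout is the fraction of spikes falling in network bursts, expressed as per-well percent change from a 40-min pre-exposure baseline. Primary rat cortical neurons on MEA were exposed to 0.03-40 uM compound on DIV 13 or 15 and recorded for 40 min at 37 C.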

[15] = CCTE_Shafer_MEA_acute_synchrony_index: CCTE's Neural Acute Assay for Synchrony, Shafer Lab (AID 2284027);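 also: network synchrony index of spontaneous spiking in primary rat cortical neurons on MEAs; fitted for loss of signal so actives lower synchrony relative to DMSO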
How it was run: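 Spontaneous firing of mature rat cortical networks is captured extracellularly on microelectrode arrays at 37 C, with wells needing ≥10 active electrodes. Each compound (0.03-40 uM) is judged by the change in synchrony index from baseline over 40 min.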

[16] = CCTE_Shafer_MEA_acute_LDH: CCTE's Lactate Dehydrogenase Assay for Cytotoxicity in the Neural Acute Assay, Shafer Lab (AID 2284086; active = hit-call score of the fitted dose curve at least 0.9, where 1 is the maximum;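 also: active means LDH release rises above DMSO vehicle level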)
How it was run: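 Released lactate dehydrogenase, read at 490 nm, indicated cytotoxicity after acute 40-min compound treatment of rat cortical neuron networks grown on 48-well MEA plates.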

[17] = CCTE_Shafer_MEA_dev_burst_rate: CCTE's Neural Network Formation Assay for Burst Rate, Shafer Lab (AID 2284042);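 as to AC50: potency for loss of burst rate below DMSO control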
How it was run: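 Developmental network assay measuring how 12-day exposure of rat cortical neuron cultures alters bursting on extracellular MEA recordings. Values are AUC of well-mean burst rate across four recording days, relative to DMSO vehicle.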

[18] = CCTE_Harrill_HTTr_Apoptosis_PRF_DMEM_12hr: (Pilot) CCTE's 12-hour Apoptosis Assessment for the High-Throughput Transcriptomics (HTTr) Platform, in MCF-7 cells cultured in phenol red-free DMEM + 10% charcoal-stripped fetal bovine serum, Harrill Lab (AID 2283985)
How it was run: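 MCF-7 cells in phenol red-free DMEM with 10% charcoal-stripped FBS, eight-point dilution series, 12 h exposure. Caspase-3/7 activation imaged by high content imaging with CellEvent Green reagent; bidirectional fit vs DMSO.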

[19] = TOX21_TRB_BLA_Agonist_Followup_viability: Viability Assessment in the Tox21 Thyroid Hormone Receptor beta Agonism Beta-lactamase (BLA) Follow-Up Assay (AID 2283956; active = hit-call score of the fitted dose curve at least 0.9, where 1 is the maximum)
How it was run: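 TRb-bla HEK293T cells (GAL4-DBD/human TRb LBD) in 2% charcoal-stripped FBS medium were exposed 18 h at 37C to 11 concentrations in triplicate. CellTiter-Glo ATP luminescence was read after 30 min at room temperature, with bidirectional fitting against DMSO.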

In the case of CC1(C)S[C@@H]2[C@H](N)C(=O)N2[C@H]1C(=O)O, the outcome [1] is reported as “inactive”.

In the case of CCCCCCCCCC(=O)O[C@H]1CC[C@H]2[C@@H]3CCC4=CC(=O)CC[C@@H]4[C@H]3CC[C@]12C, the outcome [2] is reported as “inactive”.

With Nc1cc(Cl)ccc1O the AC50 [2] was 59700 nM (active) and the outcome [1] was “inactive”.

In the case of CN(C)CCc1c[nH]c2ccc(O)cc12, the outcome [2] is reported as “inactive”.

For S=C=NCc1ccccc1, the AC50 [2] was 42900 nM (active).

In the case of CC[n+]1ccccc1, the outcome [3] is reported as “inactive”.

With Cc1ccc2cc3c(ccc4ccccc43)c3c2c1CC3 the outcome [4] was “inactive”.

With CCn1cc[n+](C)c1 the outcome (THRA (gene 7067)) was “inactive”, the outcome (THRB (gene 7068) [5]) was “inactive” and the outcome (THRB (gene 7068) [6]) was “inactive”. The outcome [7] was “inactive”.

With COc1ccn(C)c(=O)c1C#N the outcome [4] was “inactive”.

For O=C(O)CCCCCCNC1c2ccccc2CCc2ccccc21, the AC50 (THRA (gene 7067)) was 23800 nM (active), the outcome (THRB (gene 7068) [5]) was “inactive” and the AC50 (THRB (gene 7068) [6]) was 13200 nM (active). For the same molecule, the outcome [7] was “inactive”.

With C#CCN(C)[C@H](C)Cc1ccccc1 the AC50 [8] was 15000 nM (active), the outcome [9] was “inactive” and the outcome [10] was “inactive”. The outcome [11] was “inactive”, the outcome [12] was “inactive” and the outcome [13] was “inactive”. The outcome [14] was “inactive”, the outcome [15] was “inactive” and the outcome [16] was “inactive”.

With C[n+]1ccc(-c2cc[n+](C)cc2)cc1 the AC50 [17] was 2290 nM (active).

With O=C(O)CNCP(=O)(O)O the outcome [8] was “inactive”, the outcome [9] was “inactive” and the outcome [10] was “inactive”. The outcome [11] was “inactive”, the outcome [12] was “inactive” and the outcome [13] was “inactive”. For the same molecule, the outcome [14] was “inactive” and the outcome [15] was “inactive”.

For CCOP(=O)(OCC)SCSCC, the outcome [17] was “inactive”.

With CCC(C)(C)C(=O)O[C@H]1C[C@@H](C)C=C2C=C[C@H](C)[C@H](CC[C@@H]3C[C@@H](O)CC(=O)O3)[C@H]21 the outcome [18] was “inactive”.

For CP(=O)(O)CC[C@H](N)C(=O)O, the outcome [8] was “inactive”, the outcome [9] was “inactive” and the outcome [10] was “inactive”. For the same molecule, the outcome [11] was “inactive”, the outcome [12] was “inactive” and the outcome [13] was “inactive”. The outcome [14] was “inactive”, the outcome [15] was “inactive” and the outcome [16] was “inactive”.

In the case of C[C@H](N)Cc1ccccc1, the outcome [17] is reported as “inactive”.

With CC1(C)NC(=O)N(c2ccc([N+](=O)[O-])c(C(F)(F)F)c2)C1=O the outcome [18] was “inactive”.

In the case of CP(=O)(O)CCC(N)C(=O)O (stereo not drawn), the outcome [8] is reported as “inactive”, the outcome [9] is reported as “inactive” and the outcome [10] is reported as “inactive”. For the same molecule, the outcome [11] was “inactive”, the outcome [12] was “inactive” and the outcome [13] was “inactive”. For the same molecule, the outcome [14] was “inactive”, the outcome [15] was “inactive” and the outcome [16] was “inactive”.

For CC1(C)[C@@H](C=C(Cl)Cl)[C@@H]1C(=O)O[C@@H](C#N)c1ccc(F)c(Oc2ccccc2)c1, the AC50 [8] was 2350 nM (active), the AC50 [9] was 1950 nM (active) and the AC50 [10] was 7770 nM (active). The AC50 [11] was 1280 nM (active), the AC50 [12] was 534 nM (active) and the AC50 [13] was 1680 nM (active). For the same molecule, the AC50 [14] was 1320 nM (active), the AC50 [15] was 512 nM (active) and the outcome [16] was “inactive”.

With O=Cc1ccccc1S(=O)(=O)O the outcome [19] was “inactive”.

In the case of OCCCCC(O)CO (stereo not drawn), the outcome [19] is reported as “inactive”.
